# A number with no mark means an inactive call. Calls of active or inactive are those of the source. Calls come from the whole dose curve; as a rule, active = well fitted curve in the direction sought with a large enough effect; inactive = no such curve, though single readings can be large or run the other way.
# Assay: qHTS for Inhibitors of Mutant Isocitrate Dehydrogenase 1 (IDH1): U87 Cytotoxicity Assay for Probe SAR
# Conditions: U87MG-IDH1 R132H viability, CellTiter-Glo luminescence, 72 h; series mostly up to 22.1 µM; activity change, negative = cytotoxicity: at the top concentration
# Source text: Malignant glioblastomas (WHO grade IV), including primary and secondary glioblastomas, are among the most lethal with a median survival of one year, and unfortunately they are also the most prevalent type of brain tumors. By and large the standard of care of gliomas remains the use of the oral alkylating agent temozolomide and radiotherapy following surgical tumor resection. There is an urgent unmet medical need for novel therapeutics for gliomas. IDH mutations occur in up to 70% of grade II-IV secondary glioblastomas, and IDH1 R132H is the most prevalent mutation. […] Wild-type (WT) IDH1 catalyzes the conversion of isocitrate to -ketoglutarate with the concomitant reduction of NADP+ to NADPH. In contrast, IDH1 R132H catalyzes the conversion of alpha-ketoglutarate to 2-hydroxyglutarate (2-HG) with the concomitant oxidation of NADPH to NADP+ [5]. Recently, a second significant advancement for the field was the finding that IDH is an oncogene, and that its metabolic product 2-HG may contribute to the pathogenesis of IDH-mutated cancers. […] Although this link to cancer is tantalizing, the direct evidence of how 2-HG drives pathogenesis of gliomas and AML remains a subject of further research. The goal of this cell assay is to identify whether the small-molecule inhibitors of IDH1 R132H are cytotoxic in U87MG-IDH1 R132H cells. Compounds were screened as concentration-titration series that ranged from 50 microM to 14 nM. NIH Molecular Libraries Probe Production Network [MLPCN] NIH Chemical Genomics Center [NCGC] MLSCN Grant: R03 DA032129 PI Name: Dr. Lenny Dang
# Cells were dispensed into 96-well black solid bottom plates at 2500 cells/well (RPMI medium with 10% FBS). The plates were incubated overnight at 37 °C and 5% CO2. The media was aspirated off and fresh media (RPMI and 10% FBS) with compounds in 7-point dose response was added. The plates were incubated for 48 hours at 37 °C and 5% CO2. From each well 100 microL was removed and used for LC-MS analysis to quantitate the amount of 2-HG product. The remaining cells/media were incubated for 24 additional hours at which point 100 uL of Cell Titer Glo (Promega) was added. The plates were shaken for 10 minutes and then incubated at room temperature for 20 minutes. The luminescence was read on the ViewLux in end-point mode (0.5 sec). Concentration-response curves were fitted to the signals arising from the resulting selective ion monitoring. The concentration-response curves were then classified based on curve quality (r2), response magnitude and degree of measured activity, and compounds were subsequently categorized based on their curve class. […] Keywords: Isocitrate dehydrogenase, IDH1, IDH1 R132H, 2-HG, 2-hydroxyglutarate, AML, glioma, MLSMR, MLPCN, NIH Roadmap, qHTS, NCGC
SMILES,"activity change, negative = cytotoxicity",Potency
Cc1ccccc1C(C(=O)NC(C)(C)C)N(C(=O)Cc1cccs1)c1cccc(F)c1 (stereo not drawn),-14.4%,
COc1cccc(C(C(=O)NC2CCCCC2)N(C(=O)c2cccs2)c2ccc3c(c2)OCO3)c1 (stereo not drawn),-30.4% [at 30 µM],
Cc1ccccc1C(C(=O)NC1CCCCC1)N(C(=O)Cc1cccs1)c1cccc(F)c1 (stereo not drawn),-21.8% [at 10.3 µM],
COc1ccc(N(C(=O)C2COc3ccccc3O2)C(C(=O)NC2CCCCC2)c2ccccc2)cc1OC (stereo not drawn),-23.5% [at 30 µM],
Cc1ccccc1C(C(=O)NC1CCCC1)N(C(=O)Cn1cnc2ccccc21)c1cccc(F)c1 (stereo not drawn),18.6%,
COc1ccc(N(C(=O)Cn2cnc3ccccc32)C(C(=O)NC2CCCCC2)c2ccccc2)cc1 (stereo not drawn),-6.32% [at 30 µM],
Cc1ccccc1C(C(=O)NC1CCCC1)N(C(=O)Cc1cccs1)c1cccc(F)c1 (stereo not drawn),6.51%,
Cc1ccccc1C(C(=O)NC1CCCCC1)N(C(=O)CNS(=O)(=O)c1ccccc1)c1cccc(F)c1 (stereo not drawn),,10.1 µM (active)
O=C(NC1CCCC1)C(c1ccccc1)N(C(=O)Cc1cccs1)c1cccc(F)c1 (stereo not drawn),-5.77% [at 50 µM],
Cc1ccccc1C(C(=O)NC1CCCC1)N(C(=O)Cc1cccs1)c1ccccc1F (stereo not drawn),-40% [at 50 µM],
COc1cccc(N(C(=O)Cc2cccs2)C(C(=O)NC2CCCC2)c2ccccc2)c1 (stereo not drawn),-9% [at 50 µM],
Cc1ccccc1C(C(=O)NC1CCCCC1)N(C(=O)c1ccccn1)c1cccc(F)c1 (stereo not drawn),,11.8 µM (active)
Cc1nc(C)c(C(=O)N(c2cccc(F)c2)C(C(=O)NC2CCCCC2)c2ccccc2)s1 (stereo not drawn),-12.4%,
